{"source": "PubChem BioAssay (EPA / NIEHS)", "note": "Calls of active or inactive are those of the source. The calls were made as follows: active = hit-call score of the fitted dose curve at least 0.9, where 1 is the maximum; inactive = score below 0.9.", "data": [{"assay": "BSK_SAg_PBMCCytotoxicity: PBMC Cytotoxicity Assessment in the BioMAP Diversity Plus: SAg Assay (AID 2283093);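 also: fitted both ways against DMSO so a hit may be loss or gain of signal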", "conditions": "primary human HUVEC with PBMC", "protocol": "BSK_SAg is a cell-based, multiplexed-readout assay that uses umbilical vein endothelium and peripheral blood mononuclear cells, a human vascular primary cell co-culture, with measurements taken at 24 hours after chemical dosing in a 96-well plate.BSK_SAg_PBMCCytotoxicity is an assay component measured in the BSK_SAg assay. It measures Alamar blue related to cell death using Alamar Blue Reduction technology.Data from the assay component BSK_SAg_PBMCCytotoxicity was analyzed into 1 assay endpoint. This assay endpoint, BSK_SAg_PBMCCytotoxicity, was analyzed with bidirectional fitting relative to DMSO as the negative control and baseline of activity. Using a type of viability reporter, gain or loss-of-signal activity can be used to understand changes in the viability. Furthermore, this assay endpoint can be referred to as a secondary readout, because this assay has produced multiple assay endpoints where this one serves a viability function. To generalize the intended target to other relatable targets, this assay endpoint is annotated to the cell cycle intended target family, where the subfamily is cytotoxicity.\nThe levels of cell surface (or secreted, indicated by the prefix \"s\") biomarker endpoints were measured by ELISA. Overt cytotoxicity to cells in confluent adherent cultures (all systems other than the BT system) was assessed by measuring total protein levels using sulforhodamine B (SRB) staining in parallel cultures at the time of biomarker measurements, indicated as SRB endpoints. For proliferation assays for adherent cell types, individual cell types are cultured at sub-confluence and relative cell numbers quantified by SRB staining at time points optimized for each system (48 h: 3C and CASM3C systems; 72 h: BT and HDF3CGF systems; 96 h: SAg system). SRB was performed by staining cells with 0.1% SRB after fixation with 10% TCA and reading wells at 560 nm.Viability and proliferation of PBMC (T cells) was quantified by Alamar Blue reduction for the SAg and BT systems. For PBMC viability (referred to as PBMC Cytotoxicity within the assay endpoint names), cells were plated (75,000/well in a 96-well plate) and then chemical samples added for 1 h before addition of activators, SEB and TSST-1 (20 ng/mL final concentration each). Cells were incubated for 90 h. Then, Alamar Blue (20 uL/well) (Invitrogen, Cat DAL1100) was added for 6 h, and the plates were read with a fluorescence microplate reader at 546/580 nm (excitation/emission). For PBMC proliferation, cells were plated and activated as above but incubated for only 16 h prior to addition of Alamar Blue. Plates were read after 6 h.", "values": [{"smiles": "CC(=O)[C@@]1(O)CC[C@H]2[C@@H]3CCC4=CC(=O)CC[C@]4(C)[C@H]3CC[C@@]21C", "outcome": "inactive"}, {"smiles": "CN(C)C(=O)NC1(c2ccccc2)CCN(CC[C@@]2(c3ccc(F)c(F)c3)CN(C(=O)c3ccccc3)CCO2)CC1", "outcome": "inactive"}, {"smiles": "CCCCC(CC)COC(=O)CCCCCCCC(=O)OCC(CC)CCCC", "note": "(stereo not given)", "outcome": "inactive"}, {"smiles": "CCc1nc(N)nc(N)c1-c1ccc(Cl)cc1", "outcome": "inactive"}, {"smiles": "Nc1nc(=S)c2[nH]cnc2[nH]1", "outcome": "inactive"}, {"smiles": "CC(N)=O", "outcome": "inactive"}, {"smiles": "N[C@@H](Cc1c[nH]c2ccccc12)C(=O)O", "outcome": "inactive"}, {"smiles": "CCCCCCCCCCCCCCOS(=O)(=O)O", "AC50": "34.2 µM (active)"}, {"smiles": "CN(C)CCCN1c2ccccc2Sc2ccc(Cl)cc21", "AC50": "16.4 µM (active)"}, {"smiles": "Cc1occc(=O)c1O", "outcome": "inactive"}, {"smiles": "CC(=O)O", "outcome": "inactive"}, {"smiles": "Cc1cc(Cc2ccc(N)c(C)c2)ccc1N", "outcome": "inactive"}, {"smiles": "Cc1ccc(C(C)(C)C)c(O)c1", "outcome": "inactive"}, {"smiles": "O=C1NC(=O)C(c2ccccc2)(c2ccccc2)N1", "outcome": "inactive"}, {"smiles": "NC(=Nc1ccccc1)Nc1ccccc1", "outcome": "inactive"}, {"smiles": "C=CCCCCCCCCCCCC", "outcome": "inactive"}, {"smiles": "c1ccc2occc2c1", "outcome": "inactive"}, {"smiles": "CCN(CC)CCOc1ccc(C(=C(Cl)c2ccccc2)c2ccccc2)cc1", "AC50": "6.29 µM (active)"}, {"smiles": "CC1(C)C(=O)NC(=O)N1CO", "outcome": "inactive"}, {"smiles": "Cc1cc(SC2=C(O)C[C@@](CCc3ccc(N)cc3)(C(C)C)OC2=O)c(C(C)(C)C)cc1CO", "outcome": "inactive"}, {"smiles": "NC=O", "outcome": "inactive"}, {"smiles": "C/C=C/C=C/C(=O)O", "outcome": "inactive"}, {"smiles": "CC(C)(C)c1ccccc1", "outcome": "inactive"}, {"smiles": "CSc1ccc(Oc2ccc(S(N)(=O)=O)cc2CN(C)C)cc1C", "outcome": "inactive"}, {"smiles": "CN(C)CCCN(C)CCCN(C)C", "outcome": "inactive"}, {"smiles": "CCCCCCCCCCCCCCCCO", "outcome": "inactive"}, {"smiles": "NC1CCCCC1", "outcome": "inactive"}, {"smiles": "CCOCCOCCO", "outcome": "inactive"}, {"smiles": "CC(=O)O[C@]1(C(C)=O)CC[C@H]2[C@@H]3C=C(Cl)C4=CC(=O)[C@@H]5C[C@@H]5[C@]4(C)[C@H]3CC[C@@]21C", "outcome": "inactive"}, {"smiles": "O=C1O[C@H]([C@H](O)CO)C(O)=C1O", "outcome": "inactive"}, {"smiles": "Nc1nc(Cl)nc2c1ncn2[C@H]1C[C@H](O)[C@@H](CO)O1", "AC50": "0.642 µM (active)"}, {"smiles": "O=C(NS(=O)(=O)/C=C/c1cccs1)c1ccc(F)cc1Br", "outcome": "inactive"}, {"smiles": "CC(C)OC(=O)C(C)(C)Oc1ccc(C(=O)c2ccc(Cl)cc2)cc1", "outcome": "inactive"}, {"smiles": "CCCCC(CC)COP(=O)(OCC(CC)CCCC)OCC(CC)CCCC", "note": "(stereo not given)", "AC50": "0.197 µM (active)"}, {"smiles": "O=C(O)CC(O)(CC(=O)O)C(=O)O", "outcome": "inactive"}, {"smiles": "OCC(O)CO", "outcome": "inactive"}, {"smiles": "CCCCOC(=O)CCCCC(=O)OCCCC", "outcome": "inactive"}, {"smiles": "CC(=O)OCC(COC(C)=O)OC(C)=O", "outcome": "inactive"}, {"smiles": "Oc1ccccc1O", "outcome": "inactive"}, {"smiles": "CC(=O)CC(c1ccccc1)c1c(O)c2ccccc2oc1=O", "note": "(stereo not given)", "outcome": "inactive"}]}]}
